Source: article PMC5540273 (PLoS ONE, 2017)

Test system: T1, RSK2(Kin.Dom.2-C-terminal)
T1 construct: gene RPS6KA3
Conditions: concentration: 1 μM, replicates: in singlicate; n = 1
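Also: KINOMEscan kinase panel screen.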

| SMILES | %Inh [%] |
| --- | --- |
| O=C1NC(=O)C(c2ccc(Cl)cc2)=C1Nc1cccc(Cl)c1 [SB-317651] | 0 |
| COC(=O)C(Cc1ccccc1)NC(=O)NC1CCN(c2ccnc(Nc3ccc(F)cc3)n2)C1 (stereo not shown) [GSK1379714] | 19 |
| COc1ccc(Nc2nccc(NCCNC(=O)Nc3cc(C)ccc3C)n2)cc1 [GSK1379899] | 9 |
| COc1ccc(Nc2nccc(N3CCC(NC(=O)C(C)c4ccc(Cl)cc4)CC3)n2)cc1 (stereo not shown) [GSK1379812] | 99.4 |
| Fc1ccc(-c2nc[nH]c2-c2ccncc2)cc1 [SB-217360] | 4 |
| CCn1c(-c2ccccc2)nc2cnccc21 [SB-733416] | 23 |
| CS(=O)(=O)CCNCc1nc(-c2ccc3ncnc(Nc4ccc(OCc5ccccc5)c(Cl)c4)c3c2)cs1.Cl [GW582764] | 2 |
| Cl.Cl.Cl.N#Cc1ccc(CCNc2nccc(-c3cccc(CN4CCNCC4)c3)n2)cc1 [GSK2137462] | 0 |
| Cc1cccc2c(-c3ccncn3)c(-c3ccc(F)cc3)nn12 [GW515532] | 8 |
| Nc1ncnc2occ(-c3ccc4c(c3)CCN4C(=O)Cc3cc(F)ccc3F)c12 [GSK2645446] | 7 |
| COc1cccc(CNC(=O)NC2CCN(c3ccnc(Nc4ccc(F)cc4)n3)C2)c1 (stereo not shown) [GSK1379723] | 28 |
| COc1ccc(CSc2nnc(-c3ccc4ncsc4c3)o2)cc1C(F)(F)F | 0 |
| CCCCc1nn2ncccc2c1-c1ccnc(NC2CC2)n1 [GW684374] | 0 |
| CCc1ccc(-c2ccc3c(c2)-c2n[nH]cc2S(=O)(=O)N3C)cc1 | 52 |
| COc1ccc(-c2coc3ccc(-c4nnc(C)o4)cc23)cc1 | 0 |
| Cc1nccc(-c2c(-c3ccc(F)cc3)ncn2CCCN2CCOCC2)n1.Cl [SB-282975] | 44 |
| Cc1ccc(NC(=O)Nc2ccccc2)cc1-c1ccc(C(=O)Nc2ccncc2)cc1 [GSK1398471] | 1 |
| CC(C)c1cc(-c2ccc3c(N)n[nH]c3c2)nc(N)n1 [GSK2250882] | 0 |
| COc1cccc(NC(=O)Nc2ccc(C)c(-c3ccc(C(=O)Nc4ccncc4)cc3)c2)c1 [GSK1398474] | 0 |
| CSc1ccc(-c2nc3n(c2-c2ccncc2)CCC3)cc1 [SKF-105561] | 20 |
| COC(=O)c1cccc(NC(=O)NC2CCN(c3ccnc(Nc4ccc(F)cc4)n3)C2)c1 (stereo not shown) [GSK1379725] | 0 |
| Fc1ccc(-c2nn3cccc(F)c3c2-c2ccncc2)cc1 [GW475620] | 33 |

Test system: T2, RSK3(Kin.Dom.1-N-terminal)
T2 construct: gene RPS6KA2
Conditions: concentration: 1 μM, replicates: in singlicate; n = 1

| SMILES | %Inh [%] |
| --- | --- |
| CNCc1ccc2nc(NC(=O)c3ccc(C(C)(C)C)cc3)cn2c1 | 1 |
| Nc1nccc(-c2c(-c3ccc(F)cc3)ncn2C2CCN(Cc3ccccc3)CC2)n1 [SB-219980] | 4 |
| CNc1nc(-c2ccc3c(N)n[nH]c3c2)cc(N2C[C@@H](C(=O)NC3CCCCC3)OC[C@H]2C)n1 [GSK2375584] | 9 |
| O=c1cc(N2CCOCC2)nc2n(Cc3cccc(Cl)c3Cl)c3ccccc3n12 [GSK2299009] | 4 |
| COc1ccc(Nc2nccc(N3CCC(NC(=O)C(C)c4ccc(Cl)cc4)C3)n2)cc1 (stereo not shown) [GSK1379735] | 14 |
| Cn1cnc2c(N)ncnc21 [SKF-97623] | 0 |
| Fc1ccc(-c2nc3n(c2-c2ccncc2)CCS3)cc1 [GI98581] | 18 |
| COC(=O)c1cccc(NC(=O)NC2CCN(c3ccnc(Nc4ccc(OC)cc4)n3)C2)c1 (stereo not shown) [GSK1379746] | 0 |
| Cn1cncc1-c1cc2c(Nc3ccc(OCc4ccccc4)cc3)ncnc2cn1 [GW281179] | 3 |
| CNC(=O)c1ccc(C)c(-n2c(C)cc(OCc3ccc(F)cc3F)c(Br)c2=O)c1 | 10 |
| CC(=O)c1c(C)c2cnc(Nc3ccc(N4CCNCC4)cn3)nc2n(C2CCCC2)c1=O | 0 |
| COc1ccc(CSc2nnc(-c3ccc4c(c3)CCO4)o2)cc1 | 0 |
| COc1ccc(CSc2nnc(-c3ccc4nccn4c3)o2)cc1C(F)(F)F | 8 |
| CN1c2ccc(-c3ccc(C(N)=O)cc3)cc2-c2[nH]ncc2S1(=O)=O | 0 |
| O=C1NC(=O)C(c2ccc(Cl)cc2)=C1Nc1cccc(Cl)c1 [SB-317651] | 18 |
| COC(=O)C(Cc1ccccc1)NC(=O)NC1CCN(c2ccnc(Nc3ccc(F)cc3)n2)C1 (stereo not shown) [GSK1379714] | 5 |
| COc1ccc(Nc2nccc(NCCNC(=O)Nc3cc(C)ccc3C)n2)cc1 [GSK1379899] | 0 |
| COc1ccc(Nc2nccc(N3CCC(NC(=O)C(C)c4ccc(Cl)cc4)CC3)n2)cc1 (stereo not shown) [GSK1379812] | 5 |

| SMILES | %Inh [%] |
| --- | --- |
| Fc1ccc(-c2nc[nH]c2-c2ccncc2)cc1 [SB-217360] | 0 |
| CCn1c(-c2ccccc2)nc2cnccc21 [SB-733416] | 28 |
| CS(=O)(=O)CCNCc1nc(-c2ccc3ncnc(Nc4ccc(OCc5ccccc5)c(Cl)c4)c3c2)cs1.Cl [GW582764] | 9 |
| Cl.Cl.Cl.N#Cc1ccc(CCNc2nccc(-c3cccc(CN4CCNCC4)c3)n2)cc1 [GSK2137462] | 0 |
| Cc1cccc2c(-c3ccncn3)c(-c3ccc(F)cc3)nn12 [GW515532] | 6 |
| Nc1ncnc2occ(-c3ccc4c(c3)CCN4C(=O)Cc3cc(F)ccc3F)c12 [GSK2645446] | 0 |
| COc1cccc(CNC(=O)NC2CCN(c3ccnc(Nc4ccc(F)cc4)n3)C2)c1 (stereo not shown) [GSK1379723] | 0 |
| COc1ccc(CSc2nnc(-c3ccc4ncsc4c3)o2)cc1C(F)(F)F | 0 |
| CCCCc1nn2ncccc2c1-c1ccnc(NC2CC2)n1 [GW684374] | 0 |
| CCc1ccc(-c2ccc3c(c2)-c2n[nH]cc2S(=O)(=O)N3C)cc1 | 5 |
| COc1ccc(-c2coc3ccc(-c4nnc(C)o4)cc23)cc1 | 0 |
| Cc1nccc(-c2c(-c3ccc(F)cc3)ncn2CCCN2CCOCC2)n1.Cl [SB-282975] | 9 |
| Cc1ccc(NC(=O)Nc2ccccc2)cc1-c1ccc(C(=O)Nc2ccncc2)cc1 [GSK1398471] | 3 |
| CC(C)c1cc(-c2ccc3c(N)n[nH]c3c2)nc(N)n1 [GSK2250882] | 0 |
| COc1cccc(NC(=O)Nc2ccc(C)c(-c3ccc(C(=O)Nc4ccncc4)cc3)c2)c1 [GSK1398474] | 7 |
| CSc1ccc(-c2nc3n(c2-c2ccncc2)CCC3)cc1 [SKF-105561] | 0 |
| COC(=O)c1cccc(NC(=O)NC2CCN(c3ccnc(Nc4ccc(F)cc4)n3)C2)c1 (stereo not shown) [GSK1379725] | 3 |
| Fc1ccc(-c2nn3cccc(F)c3c2-c2ccncc2)cc1 [GW475620] | 7 |
